# From ChEMBL document CHEMBL4513216, “Probing the Open Global Health Chemical Diversity Library for Multistage-Active Starting Points for Next-Generation Antimalarials” (ACS Infect Dis, 2020)
# The campaign covered roughly 68,000 compounds. About 2,700 (4%) showed an effect of 50% or more. Only a selection was taken, and strong results are over-represented in it overall.
# Test system: Plasmodium berghei
# Assay: Screen against P. berghei liver stage (PbLuc), transformed with Luciferase, at 2uM
# Assay type: functional, HepG2
# Settings: tested at 2 uM
row,Structure (SMILES),INHIBITION [%]
1,O=S(=O)(c1ccc(F)cc1)N1CC[C@H]2[C@H]1CCN2c1ncccn1,31.96
2,COc1cccc(OCC(=O)N(C)c2cccnc2N(C)C)c1,-3.66
3,CC(C)NC(=O)CCNC(=O)CCc1cc(Cl)cs1,-31.42
4,CN(CC1Cc2ccccc2CN1C)C(=O)CSc1nccn1C (configuration not stated),53.61
5,Cc1ccc(CN2CCC3(CCC(=O)N3CC(=O)N(C)C)CC2)s1,22.71
6,CCO[C@H]1CO[C@@]2(CCCN(S(=O)(=O)c3ccccc3)C2)C1,-89.74
7,CN1CCC(N(C)c2ccccc2CNCc2ccco2)CC1,24.6
8,CC(C)(C)OC(=O)N1CCC(NCc2cnn(C(C)(C)C)c2)CC1,-13.89
9,Cn1ccnc1CN1CCN(CC(=O)NCc2ccccc2F)CC1,26.09
10,CC(C)c1nc(CN2CCN(C(C)c3nc(C4CC4)no3)CC2)no1 (configuration not stated),-42.32
11,CCCc1cc(NC2CCc3ncnn3C2)n2ncnc2n1 (configuration not stated),8.91
12,NC(=O)CN1CCCC(CCCc2ccccn2)(C(N)=O)C1 (configuration not stated),12.8
13,CN1C(=O)CC(C(=O)O)C12CCN(c1ccc3cccc(Cl)c3n1)CC2 (configuration not stated),-1.78
14,CCc1cc(=O)[nH]c(SCc2ccccn2)n1,8.41
15,NC(=O)C1CCCN1Cc1cccc(NC(=O)c2cc(Cl)cc(Cl)c2)c1 (configuration not stated),3.14
16,CCc1cnc(CN(C(C)=O)C2CCN(CC(=O)N3CCCC3)C2)o1 (configuration not stated),75.98
17,COc1ccc(C2=CCN(C(=O)C3CCS(=O)(=O)C3)CC2)cc1 (configuration not stated),-7.13
18,CCc1nnc(C(C)N2CCN(CCC(C)(C)C)CC2)o1 (configuration not stated),38.97
19,CCS(=O)(=O)CCCOc1nc(-c2ccccc2Cl)no1,-5.27
20,CC(C)OCCCNC(=O)c1c(-n2cnnn2)sc2c1CCCC2,49.57
21,COCC1Cn2nnc(-c3cnn(C)c3)c2CN1Cc1ccsc1 (configuration not stated),33.14
22,Cc1ccnn1CC(=O)N(C)Cc1ccc(-n2cccn2)cc1,18.76
23,O=C(O)c1csc(NCCc2ccccc2)n1,55.05

row,Structure (SMILES),INHIBITION [%]
1,CCS(=O)(=O)N1CCc2c(cccc2NCc2nc(C)c(C)o2)C1,-23.97
2,CN(C)S(=O)(=O)NC1CCCc2c1cnn2-c1ccc(C(C)(C)C)cc1 (configuration not stated),75.11
3,CC(C)(NCCOc1ccc(CC#N)cc1)c1nccs1,56.89
4,N#Cc1ccccc1CN1C[C@H]2CC[C@@H](C1)N(Cc1cscn1)C2=O,-66.52
5,CC(=O)NC1CCN(c2ncnc3c2c(C)nn3C)C1 (configuration not stated),32.56
6,CC(C)(C)n1cc(C(=O)N2CCN(Cc3cccnc3)CC2)cn1,-3.57
7,Cn1cc(N2C[C@@H]3CN(S(=O)(=O)C4CC4)C[C@@H]3C2=O)cn1,63.23
8,c1cnc(N2CCC(OCCN3CCCCC3)C2)nc1 (configuration not stated),56.47
9,CC(=O)c1c(C)nn(S(=O)(=O)c2ccc(F)cc2)c1C,16.13
10,Cc1cnn(CCNCc2ccc(OCc3ccncc3)cc2)c1,40.88
11,Cc1cc(N2CCCC2c2nc(C)cc(CCC(=O)O)n2)ncn1 (configuration not stated),27.81
12,Cc1ccc2c(c1)Oc1ncccc1C(=O)N2,9.43
13,COc1ncccc1NC(=O)N(Cc1ccco1)C1CC1,20.93
14,Cc1nccn1CCN(C)c1nc(-c2ccc(Cl)cc2)nc2c1CNC2,19.59
15,Cc1noc(C)c1C(=O)NCC(C)N(C)C (configuration not stated),8.37
16,Cc1cc(C(=O)N2CCC3(CC2)CN(CCN(C)C)C(=O)O3)nc(C)n1,59.03
17,CN1CC2(CCCN(Cc3nnc(-c4ccccc4)o3)CC2)OC1=O (configuration not stated),-16.62
18,CN(C)S(=O)(=O)N1C[C@H]2CC[C@@H](C1)N(Cc1cccc(C#N)c1)C2,-19.83
19,CN1C(=O)CCC12CCCN(C(=O)c1ccncc1F)C2 (configuration not stated),-39.56
20,Cc1ccccc1C(=O)Nc1cnn(CC(=O)NC2CCCC2)c1,-24.24
21,NC(=O)CN1CCCC1c1ccccc1Br (configuration not stated),-43.18
22,Cc1cc(C(=O)N2CCCCC2c2nc3cc(F)ccc3[nH]2)no1 (configuration not stated),33.92
23,CCOC(=O)c1ccc(N2CCN(Cc3c(C)nn(C)c3Cl)CC2)nc1,55.7

row,Structure (SMILES),INHIBITION [%]
1,O=C(O)c1ccccc1-c1ccc(CN2CC(c3ccncn3)C2)o1,-44.74
2,CC1CCN(C(=O)[C@@H]2C[C@H]3OCC[C@H]3N(Cc3ccoc3)C2)CC1,23.1
3,O=C(O)CN1CCC2(CCc3ccccc32)CC1,-2.19
4,O=c1[nH]c(-c2ccc(F)cc2)nc2c1CCNC2,53.66
5,CC(=O)N1CCCN(C(=O)c2cnn(-c3ccccc3Cl)c2)CC1,82.5
6,CN(C)CCOCc1cncc2c1CCN(Cc1ccccn1)C2,56.21
7,COc1ccsc1C(=O)N1CCCC1c1c(C)nn(C)c1OC (configuration not stated),-11.31
8,N#Cc1cccc(N2CCC3(CCC(=O)N(CCCO)C3)CC2)n1,58.18
9,O=C(Nc1cc[nH]n1)c1ccc(COCC(F)(F)F)cc1,-20.91
10,Cn1ccc(NC(=O)CN2C[C@@H]3CC[C@H]2CN(S(C)(=O)=O)C3)n1,48.21
11,CCN(CC)C1COc2c(cc(Br)c(C)c2Br)C1=O (configuration not stated),58.18
12,COc1ccc(C2CCCN2S(=O)(=O)c2cc(F)ccc2F)cc1 (configuration not stated),7.24
13,CCc1ccc(S(=O)(=O)N2CC[C@@](O)(CCOC)[C@H](C)C2)cc1,26.74
14,COc1ccc(CN2C[C@@H]3CN(Cc4cccnc4)CCO[C@@H]3C2)cc1,39.57
15,Cc1nc(N2C[C@@H](CN3CCCCC3)[C@@H](CO)C2)c2sccc2n1,-38.35
16,NC(=O)CC1CC2(CCNCC2)c2cc(F)ccc21 (configuration not stated),-8.62
17,Nc1nccc(NCc2cc3n(n2)CCCN(C(=O)C2CCC2)C3)n1,4.47
18,CCn1nc(C)cc1S(=O)(=O)N1CCC2(CC(=O)NC2=O)C1 (configuration not stated),5.28
19,Cn1cc(C(=O)NC[C@@H]2OC[C@H]3CN(Cc4ccco4)CC[C@H]32)cn1,-33.95
20,Cn1cnnc1C1CCN(C(=O)Cc2ccc3c(c2)OCCO3)CC1,5.14
21,CC(C)N(CCCNC(=O)C1CCCN(C(N)=O)C1)S(C)(=O)=O (configuration not stated),26.18
